Screening results: PubChem BioAssay, National Center for Advancing Translational Sciences (NCATS)
The list is not random: actives were taken first. Their share in the collection is about 2.4%.
D2 ag-1 – human D2 receptor agonism in beta-arrestin assay | P14416 | DiscoveRx PathHunter D2 beta-arrestin, luminescence, 90 min; 100% = 57 uM dopamine signal | activation, % (test concentration not listed) | 0.084% of 360,000 active | AID 624465; in the data active = activation above about 40%; inconclusive = between about 15% and that limit
Target sequence (P14416 whole entry, looked up): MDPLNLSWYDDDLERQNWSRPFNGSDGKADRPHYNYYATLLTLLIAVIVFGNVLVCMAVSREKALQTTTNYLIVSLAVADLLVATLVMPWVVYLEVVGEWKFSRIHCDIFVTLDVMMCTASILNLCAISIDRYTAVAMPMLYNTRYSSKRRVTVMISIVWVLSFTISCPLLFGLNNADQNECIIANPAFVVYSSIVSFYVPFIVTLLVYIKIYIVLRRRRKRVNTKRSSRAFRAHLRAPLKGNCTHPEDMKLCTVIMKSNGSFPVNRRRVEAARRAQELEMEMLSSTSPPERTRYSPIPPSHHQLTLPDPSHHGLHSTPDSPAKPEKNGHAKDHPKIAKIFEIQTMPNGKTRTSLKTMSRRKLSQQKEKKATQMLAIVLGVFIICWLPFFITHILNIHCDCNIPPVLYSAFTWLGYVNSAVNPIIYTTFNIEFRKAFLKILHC
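Agonist mode: compounds alone added to overnight-plated D2 PathHunter cells for 90 min at 37 C, with 57 uM final dopamine (EC100) defining full response. Beta-arrestin recruitment detected by chemiluminescent reagent, read after 1 h at ambient temperature.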
D2 ag-2 – agonists of human D2 dopamine receptor; P14416; HEK293 T-REx D2 cells, calcium flux agonist mode; activation, % at 2 µM; 0.53% of 340,000 active; AID 485358;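 active = activation over 3 SD above normal in the single-dose calcium agonist read, cut at about 30% in these data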
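In this primary screen, compounds producing a positive calcium signal within 180 s of addition to tetracycline-induced, force-coupled HEK293 Trex D2 cells are flagged; cells are dye-loaded with a no-wash calcium kit beforehand.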
D2 PAM-1 – positively modulates the human D2 dopamine receptor allosterically. P14416. HEK293 T-REx D2, calcium flux, EC20 dopamine potentiation. potentiation, % at 10 µM. 0.34% of 340,000 active;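 active = potentiation over 3 SD above the plate norm, cut at about 30% in these data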
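Primary screen. Calcium kinetics in induced HEK293 T-REx D2 cells: compound pre-addition 180 s, EC20 dopamine, 180 s more.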
D2 antag – antagonists of human D2 dopamine receptor; P14416; HEK293 TREx D2 cells, calcium flux, dopamine EC80; inhibition, % at 10 µM; 2% of 340,000 active; in the data active = inhibition above about 30%; inactive = below that, where a call was filed
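HEK293 T-REx D2 cells, tet-induced, calcium dye no-wash. Cpd pintool add, 180 s kinetic, then EC80 DA, 180 s kinetic. Ca flux read.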
D2 PAM-2 – positive allosteric modulators of human D2 dopamine receptor. P14416. DiscoveRx D2 beta-arrestin cells, luminescence, 90 min; 100% = 57 uM dopamine signal. potentiation, % (no concentration beside the values). 0.23% of 360,000 active. AID 624464; in the data active = potentiation above about 50%; inconclusive = mostly about 30% to 49%
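D2 cells co-treated with compound plus 50 nM dopamine (EC20) for 90 min at 37 deg C to detect potentiation. Beta-arrestin recruitment was read as enzyme-fragment luminescence after 1 h at ambient temperature. Full response was set by 57 uM dopamine.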
Each line names hits and unclear results; the compound was inactive in the other large screens; ! = a repeat was not active.

CCOC(=O)c1c(Oc2ccc(C(=O)OC)cc2)nnc(-c2ccccc2)c1-c1ccccc1	none (no result: D2 ag-1, D2 antag, D2 PAM-2)
N/C(=N\OS(=O)(=O)c1ccc2ccccc2c1)c1ccncc1	D2 ag-1 41, D2 PAM-2 151
Cc1ccc(NC(=O)C(Cc2ccccc2)NS(=O)(=O)c2ccc3c(c2)oc(=O)n3C)cc1F (stereo not given)	none (no result: D2 ag-1, D2 antag, D2 PAM-2)
Cc1nn(CC(=O)NCCCN2CCN(C)CC2)c(=O)c2cc(-c3ccccc3)nn12	D2 PAM-1 30
Cc1ccc(S(=O)(=O)c2nc(S(C)(=O)=O)sc2NCc2ccccc2)cc1	none (no result: D2 ag-1, D2 PAM-1, D2 antag, D2 PAM-2)
COc1ccc(-c2cc3c(=O)n(CC(=O)NCCCN4CCN(Cc5ccccc5)CC4)ncn3n2)cc1	D2 antag 37
CCOC(=O)Cn1c(=O)n(-c2ccc(Cl)cc2)c2nc(-c3ccc(Cl)cc3)nc(C(N)=O)c21	none (no result: D2 ag-1, D2 antag, D2 PAM-2)
Cc1ccc(CNC(=O)c2nnc(Cc3cccc(F)c3)o2)cc1	none (no result: D2 ag-1, D2 antag, D2 PAM-2)
Cc1ccc(C)c(NC(=O)CCN2CCc3ccccc3C2)c1	D2 antag 31.3
CC(=O)Nc1ccc(N/C=C2/CCCC2=O)cc1	none
O=S(=O)(c1ccc(Cl)cc1)N(CCCN1CCOCC1)Cc1cccs1	D2 antag 43
Cc1cccc(N2C(=O)C3C4C=CC(CC4)C3C2=O)c1 (stereo not given)	none
O=C(OCc1nc2ccccc2s1)c1ccc(Br)s1	D2 antag 32
COc1ccc(N/C(N)=N/c2nc(C)cc(C)n2)cc1	none (no result: D2 ag-2, D2 PAM-1, D2 antag)
Cc1cn(C)c(CC(=O)N2CCN(c3cccc(C(F)(F)F)c3)CC2)c1C(=O)O	none (no result: D2 ag-1, D2 antag, D2 PAM-2)
Cc1ccc(C)c(N2CCN(S(=O)(=O)c3cc(Br)cc4c3N(C(=O)C3CC3)CC4)CC2)c1	none (no result: D2 ag-1, D2 antag, D2 PAM-2)
COCCNC(=O)/C(C#N)=C/c1ccc(N2CCOCC2)o1	none
COc1ccc(S(=O)(=O)NC(C)C(=O)N2CCCC2)cc1C (stereo not given)	D2 antag 32
O=C(Oc1ccccc1Cl)c1ccc2c(=O)n3c(nc2c1)CCC3	none
O=C(CN1CCC2(CC1)OCCO2)c1ccc2cc[nH]c2c1	none
CC(C)(C)c1ccc(C(=O)NC(=S)NNC(=O)c2cccs2)cc1	D2 ag-2 51.0, D2 antag 56.4
COc1ccc(CC(=O)N/N=C(\C)c2cccc(NC(=O)C3CC3)c2)cc1	none
CC(C)OCCCNC(=O)c1ccc(CN2CCc3ccccc3C2)cc1	D2 antag 44
O=C1CC(C(=O)Nc2ccccc2)N=C(N2CCCCC2)N1 (stereo not given)	none
CCOC(=O)C1CCCN(C(=O)CSc2ccccc2)C1 (stereo not given)	none
O=[N+]([O-])c1ccccc1OCCCNCc1ccccc1	D2 antag 37.6
COc1cc(C)c(S(=O)(=O)NCc2ccc3c(c2)OCO3)cc1C	D2 antag 31.7
CCOC(=O)c1sc(N2C(=O)c3oc4ccc(C)cc4c(=O)c3C2c2ccccc2F)nc1C (stereo not given)	none (no result: D2 ag-1, D2 antag, D2 PAM-2)
CN(C)S(=O)(=O)N(CC(=O)NCCSCc1ccccc1)c1ccccc1	D2 PAM-1 85!
COc1cc(NC(=O)c2cc(-c3ccccc3)on2)cc(OC)c1OC	none
Cc1cn(C2CCCCC2)c(=O)n(-c2ccccc2)c1=O	none (no result: D2 ag-2, D2 PAM-1, D2 antag)
COc1cc(Cl)ccc1OCc1cc(C(=O)N2CCN(C)C(=O)[C@@H]2C)no1	none (no result: D2 ag-2, D2 PAM-1, D2 antag)
CCN(CC)C(=O)C1=C(C)N(CCCOC)C(=O)C(CC(=O)NCc2cccs2)C1 (stereo not given)	none (no result: D2 ag-2, D2 PAM-1, D2 antag)
COc1ccc(COc2ccccc2C(=O)NCc2ccccc2)cc1F	D2 antag 41
CCOC(=O)c1cc(NC(=O)c2ccc(Cl)cc2)c(=O)n2c1oc1ccc(Cl)cc12	D2 antag 31.5
O=C(NCCc1ccccc1)c1ccc(-c2ccccc2C(F)(F)F)o1	none
COc1ccc(CCNC(=S)NC2CCN(Cc3ccccc3)CC2)cc1OC	D2 antag 32
COc1ccc(-c2cc3ccccc3n2CC(O)CN2CCC(C)CC2)cc1 (stereo not given)	D2 antag 81
CCc1ccccc1NS(=O)(=O)c1ccc2[nH]cc(C(=O)N(CC)Cc3ccccc3)c(=O)c2c1	none (no result: D2 ag-1, D2 ag-2, D2 antag, D2 PAM-2)
O=C(O)c1cc(S(=O)(=O)O)ccc1O	D2 antag 42
O=C(N/N=C/c1cc2c(cc1Br)OCO2)c1cc2ccccc2o1	D2 antag 80
CC1OC(OC2C(OC3C(O[C@H]4CC[C@]5(C)C6C=C[C@]78OC[C@@]9(CC[C@@H](C)[C@H](C)C97)[C@H](O)C[C@@]8(C)[C@]6(C)CC[C@H]5C4(C)C)OC(C)C(O)C3O)OC(CO)C(O)C2O)C(O)C(O)C1O (stereo not given in full)	D2 ag-2 43, D2 antag 32 (no result: D2 ag-1, D2 PAM-2)
O=C(Nc1ccccc1)C1COc2ccccc2O1 (stereo not given)	none
CCOc1ccc(-c2nc(-c3cccnc3)no2)cc1	none
Cc1ccc(OCC(O)CN2CCN(CC(O)COc3ccc(C)cc3)CC2)cc1 (stereo not given)	none
O=C(CN1CCC(C(=O)c2ccc(F)cc2)CC1)Nc1ccc(F)cc1	none
COc1cccc(-c2nc(NC(C)C)c3ccccc3n2)c1O	D2 antag 32
Clc1ccc(OCCCNCc2ccccc2)c2ccccc12	D2 antag 41
Cc1c(C(=O)Nc2ccc3c(c2)OCO3)sc2nc(-c3ccccc3)cn12	D2 antag 67 (no result: D2 PAM-1)
CC1Cc2ccccc2N1C(=O)CN1CCN(Cc2ccccc2)CC1 (stereo not given)	D2 antag 41
CN(C)CCNC(=O)CN1N=C(c2ccccc2)CCC1=O	none (no result: D2 ag-1, D2 ag-2, D2 antag, D2 PAM-2)
COc1ccc(C(=O)Nc2nnc(SCc3cc(=O)c4cccc(F)c4[nH]3)s2)cc1	none (no result: D2 ag-1, D2 antag, D2 PAM-2)
COc1cc(Cl)c(CC(=O)c2c[nH]c3ccccc23)cc1OC	D2 antag 32.5
Cc1noc(/C=C/N(C)C)c1S(=O)(=O)N1CCC(C(=O)NC(C)(C)C)CC1	D2 antag 31.5
COc1ccc(-c2cc(C(=O)Nc3cc(Br)ccc3O)no2)cc1	D2 antag 36
COc1cccc(COC(=O)C2CC(=O)N(Cc3ccccc3)C2)c1OC (stereo not given)	none (no result: D2 ag-2, D2 PAM-1, D2 antag)
N/C(=N\OS(=O)(=O)c1ccc(Cl)cc1)c1ccncc1	D2 ag-1 inconclusive, D2 PAM-2 67.0
O=C(COC(=O)c1ccc(O)cc1)NCc1ccc2c(c1)OCO2	none
